According to PubChem BioAssay AID1159580 (chemical genetic matrix, 2015):
The campaign covered roughly 5,500 compounds. About 2,000 (36%) were called active. Inconclusive results (about 18%) are left out. No stated cut-off is given here; in the data, active means normalized growth mostly below about 0.91 (no sharp cut-off); inconclusive means no clear call, values can overlap the other calls; inactive means mostly above about 0.92. The list shows a part of the results.

Experiment: chemical genetic growth profiling, strain panel (AID 1159580);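 further: tested at 20 µM; growth read once vehicle control cultures reached saturation at 30 °C; 1 = growth at the plate median or of vehicle wells; lower values mean less growth of the strain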
Conditions: S. cerevisiae deletion strains, growth OD

Measured: normalized growth

CCNc1nc(Cl)nc(NCC)n1
inactive: locus YAL013W, strain DEP1, active compounds read low 1 | locus YAL021C, strain ccr4, active compounds read low 0.983 | locus YAL026C, strain drs2, active compounds read low 1 | locus YAL030W, strain snc1, active compounds read low 0.992 | locus YBL061C, strain skt5, active compounds read low 0.991 | locus YBR009C, strain hhf1, active compounds read low 0.995 | locus YBR021W, strain FUR4, active compounds read low 1.03 | locus YBR023C, strain chs3, active compounds read low 0.995 | locus YBR171W, strain sec66, active compounds read low 0.99 | locus YBR229C, strain ROT2, active compounds read low 0.993 | locus YBR231C, strain swc5, active compounds read low 0.993 | locus YBR279W, strain paf1, active compounds read low 1 | locus YCL011C, strain gbp2, active compounds read low 1 | locus YCL016C, strain dcc1, active compounds read low 1.01 | locus YCL029C, strain bik1, active compounds read low 0.999 | locus YCL061C, strain MRC1, active compounds read low 0.989 | locus YCL069W, strain vba3, active compounds read low 0.968 | locus YCR088W, strain abp1, active compounds read low 0.995 | locus YDL005C, strain med2, active compounds read low 0.988 | locus YDL035C, strain GPR1, active compounds read low 1 | locus YDL040C, strain nat1, active compounds read low 0.999 | locus YDL074C, strain BRE1, active compounds read low 0.975 | locus YDL101C, strain DUN1, active compounds read low 1.01 | locus YDL134C, strain PPH21, active compounds read low 1.01 | locus YDL185W, strain tfp1, active compounds read low 0.991 | locus YDL192W, strain arf1, active compounds read low 1 | locus YDR001C, strain nth1, active compounds read low 0.998 | locus YDR069C, strain doa4, active compounds read low 0.979 | locus YDR101C, strain arx1, active compounds read low 0.994 | locus YDR137W, strain rgp1, active compounds read low 1.01 | locus YDR150W, strain NUM1, active compounds read low 0.971 | locus YDR159W, strain sac3, active compounds read low 0.979 | locus YDR162C, strain NBP2, active compounds read low 0.97 | locus YDR195W, strain ref2 0.942 | locus YDR297W, strain sur2, active compounds read low 0.982 | locus YDR318W, strain mcm21, active compounds read low 1 | locus YDR334W, strain swr1, active compounds read low 0.996 | locus YDR335W, strain msn5, active compounds read low 0.989 | locus YDR388W, active compounds read low 1 | locus YDR392W, strain spt3, active compounds read low 1.01 | locus YDR502C, strain sam2, active compounds read low 1.01 | locus YEL003W, strain gim4, active compounds read low 1.01 | locus YEL037C, strain rad23, active compounds read low 1 | locus YEL061C, strain CIN8 (second series), active compounds read low 0.997 | locus YEL061C, strain CIN8, active compounds read low 0.997 | locus YER015W, strain faa2, active compounds read low 1 | locus YER016W, strain bim1, active compounds read low 1.01 | locus YER110C, active compounds read low 0.996 | locus YER111C, strain swi4, active compounds read low 0.996 | locus YER155C, strain BEM2 (second series), active compounds read low 0.973 | locus YER155C, strain BEM2, active compounds read low 1 | locus YER167W, strain BCK2, active compounds read low 1 | locus YFR010W, strain ubp6, active compounds read low 1 | locus YGL078C, strain dbp3, active compounds read low 1 | locus YGL086W, strain mad1, active compounds read low 1 | locus YGL167C, strain pmr1, active compounds read low 1 | locus YGL173C, strain kem1, active compounds read low 0.99 | locus YGL227W, strain vid30, active compounds read low 0.978 | locus YGL240W, strain doc1, active compounds read low 0.986 | locus YGL248W, strain PDE1, active compounds read low 1.03 | locus YGL253W, strain hxk2, active compounds read low 0.993 | locus YGR078C, strain PAC10, active compounds read low 0.989 | locus YGR135W, strain pre9, active compounds read low 1 | locus YGR229C, strain SMI1, active compounds read low 1 | locus YGR252W, strain gcn5, active compounds read low 1.02 | locus YHR013C, strain ard1, active compounds read low 0.998 | locus YHR027C, strain rpn1, active compounds read low 1 | locus YHR030C, strain SLT2, active compounds read low 0.98 | locus YHR079C, strain IRE1 (second series), active compounds read low 1.01 | locus YHR094C, strain hxt1, active compounds read low 1 | locus YHR129C, strain ARP1, active compounds read low 0.96 | locus YHR142W, strain chs7, active compounds read low 1.02 | locus YHR200W, strain rpn10, active compounds read low 1.01 | locus YIL066C, strain RNR3, active compounds read low 1.01 | locus YIL073C, strain SPO22, active compounds read low 1.09 | locus YIL125W, strain kgd1, active compounds read low 1 | locus YIR030C, strain dcg1, active compounds read low 1.01 | locus YJL092W, strain hpr5, active compounds read low 1 | locus YJL095W, strain BCK1 (second series), active compounds read low 0.994 | locus YJL095W, strain BCK1, active compounds read low 0.994 | locus YJL115W, strain asf1, active compounds read low 1 | locus YJL129C, strain trk1, active compounds read low 0.986 | locus YJL134W, strain LCB3, active compounds read low 0.993 | locus YJL154C, strain vps35, active compounds read low 0.992 | locus YJL164C, strain tpk1, active compounds read low 0.999 | locus YJL166W, strain qcr8, active compounds read low 0.987 | locus YJL168C, strain set2, active compounds read low 1.01 | locus YJL187C, strain SWE1 (second series), active compounds read low 1
